Assay outcomes as filed in PubChem.
SKN-1 inh = inhibitors of C. elegans SKN-1; inhibition, % at 21.8 µM; 0.49% of 360,000 active; C. elegans VP596 Pgst-4::GFP/RFP ratio, acrylamide-induced, 24 h;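 active means interference check ratio from 0.5 to 1.5 plus GFP to RFP signal ratio inhibition reaching or exceeding a fixed threshold, cut at about 30% in these data, passing the limit was not always enough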
NadD inh = NadD (S. aureus) enzyme inhibition | inhibition, % at 20 µM | 0.78% of 360,000 active | purified NadD enzyme, colorimetric absorbance read-out | AID 602399; in the data active means inhibition above about 26%
GRIN3A LBD mod = NR3A (human) ligand-binding domain modulation. NR3A LBD differential scanning fluorimetry, Tm shift; 0% = protein alone, 100% = glycine-bound protein. Tm shift relative to glycine control, % at 25 µM. 2.5% of 340,000 active;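 active means melting temperature shift of at least 10% of the positive control shift, at one fixed dose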
esBAF inh = SWI/SNF esBAF complex inhibition; reporter increase, % at 12.5 µM; mouse ES cells, Bmi1-luciferase knock-in reporter, 24 h; 100% = twice the neutral-well signal; 2% of 350,000 active; in the data active means activation above about 40%;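 further: a rise in the Bmi1 reporter signal indicates esBAF inhibition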
Vif inh = blocks HIV Vif function | HEK293T cells, Vif self-association by quenched fluorescence, imaging, 24 h | inhibition, % at 7.49 µM | 0.35% of 340,000 active; in the data active means inhibition above about 50%, passing the limit was not always enough
SMARCA2 act = increases SMARCA2 function in MMTV reporter cells. 1% of 370,000 active. activation, % at 9.1 µM. MG213 cells, MMTV-luciferase reporter, dexamethasone, overnight. AID 652017; in the data active means activation above about 7.8%
SMARCA2 conf = SMARCA2 activation, confirmation screen. activation, % at 9.1 µM. 30% of 3,500 active. MG213 cells, MMTV-luciferase with dexamethasone, luminescence, overnight; MG213 cells expressing E1A, Rb sequestered; DMSO wells 0%, reference activator 100%. shares compounds with SMARCA2 act;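 active means activation above its plate's cutoff, the mean activation of tested wells plus 3 SD, cut at about 7.9% in these data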
GAL4-VP16 Luc = counter-screen for SMARCA2 activators: GAL4-VP16 luciferase reporter activation. shares compounds with SMARCA2 act. HEK293 GAL4-VP16 pG5luc reporter, luciferase luminescence; scaled: DMSO wells 0%, SAHA wells 100%. activation, % at 9.1 µM. 41% of 3,500 active. AID 686939;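 active means activation above the solvent-only control well mean plus 3 SD, averaged across control plates, cut at about 5.2% in these data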
Each line names hits and unclear results; the compound was inactive in the other large screens (follow-up assays come after a bar, where shown). The list is not random: actives were taken first. Their share in the collection is about 5.2%.

COc1ccc(C2=NN(C(C#N)c3ccc(OC)cc3)C(c3ccccc3)C2)cc1 (centres undefined)	none (no result: esBAF inh)
Cc1c(NC(=O)C2CC(c3c(F)cccc3Cl)=NO2)c(=O)n(-c2ccccc2)n1C (centres undefined)	SMARCA2 act 8.4 | SMARCA2 conf inactive | GAL4-VP16 Luc inactive
CC(C)NC(=O)N(C)C[C@H]1Oc2ccc(NS(=O)(=O)c3cn(C)cn3)cc2CC(=O)N([C@H](C)CO)C[C@H]1C	none (no result: SKN-1 inh, NadD inh, GRIN3A LBD mod, Vif inh, SMARCA2 act)
CC(C)c1c(C(=O)N/N=C/c2ccsc2)nnn1-c1nonc1N	none
O=C(COn1nnc2ccccc21)N1CCN(Cc2ccccc2)CC1	SMARCA2 act 10.4 (no result: esBAF inh) | SMARCA2 conf inactive | GAL4-VP16 Luc inactive
O=C(Nc1cccnc1)c1cc(-c2cc(Cl)ccc2O)n[nH]1	GRIN3A LBD mod 32, SMARCA2 act 11 (no result: esBAF inh) | SMARCA2 conf 9.6 | GAL4-VP16 Luc 9.9
Cn1nccc1C(=O)N1CCN(c2ccccc2Cl)CC1	SMARCA2 act 8.0 | SMARCA2 conf inactive | GAL4-VP16 Luc inactive
CC(C)OCCCNC(=O)C1CCC(CNS(=O)(=O)c2ccc(Cl)cc2)CC1 (centres undefined)	SMARCA2 act 14.2 (no result: esBAF inh) | SMARCA2 conf inactive | GAL4-VP16 Luc inactive
CCC/C(=N\NC(=O)C1CC1)c1ccccc1	SMARCA2 act 8.1 (no result: esBAF inh) | SMARCA2 conf inactive | GAL4-VP16 Luc inactive
CC(C)(C)OC(=O)COc1ccc(/C=N/NC(=O)CN2CCCCC2)cc1	esBAF inh 51.5, SMARCA2 act 14.0 | SMARCA2 conf inactive | GAL4-VP16 Luc 5.3
CC(C)NC(=O)Nc1ccc2c(c1)CC(=O)N([C@H](C)CO)C[C@H](C)[C@H](CN(C)S(=O)(=O)c1ccc(F)cc1)O2	none (no result: SKN-1 inh, NadD inh, GRIN3A LBD mod, Vif inh, SMARCA2 act)
CC(C)NC(=O)Nc1cccc2c1O[C@H](CN(C)C(=O)Nc1ccccc1)[C@@H](C)CN([C@@H](C)CO)C2=O	none (no result: SKN-1 inh, NadD inh, GRIN3A LBD mod, Vif inh, SMARCA2 act)
Oc1c(N=Nc2ccc(F)cc2)ccc2ccccc12	SMARCA2 act 11 | SMARCA2 conf inactive | GAL4-VP16 Luc 8.6
Cc1ccc2ncccc2c1	none
Cc1cccc(C2Nc3cccc4cccc(c34)N2)c1	none (no result: Vif inh)
CS(=O)(=O)c1ccc2nc(NC(=O)c3ccco3)sc2c1	SMARCA2 act 9.9 | SMARCA2 conf 10.9 | GAL4-VP16 Luc 11.9
CC(=O)NCCNc1nc2cc(-c3ccsc3)sc2c(=O)n1C	none (no result: GRIN3A LBD mod)
Oc1c(Cl)cc(Cl)c2cccnc12	none
CCOc1ccc2nc(NC(=O)COC)sc2c1	SMARCA2 act 8.0 | SMARCA2 conf 14.8 | GAL4-VP16 Luc 12.8
Cc1ccc(/C=C2\Oc3cc(OC(=O)N4CCOCC4)ccc3C2=O)cc1	none (no result: esBAF inh)
CCn1cnc2sc(C(=O)Oc3cccc(C)c3)c(C)c2c1=O	esBAF inh inconclusive, SMARCA2 act 11 | SMARCA2 conf inactive | GAL4-VP16 Luc inactive
CCC(=O)N1[C@@H]2c3cccc(=O)n3C[C@@H]2[C@@H](CO)[C@@H]1C(=O)NCC1CC1	none (no result: SKN-1 inh, NadD inh, GRIN3A LBD mod, Vif inh, SMARCA2 act)
CCn1c(C)cc(/C=C2/SC(=S)NC2=O)c1C	none (no result: esBAF inh)
COc1ccc(CNc2nc3ccccc3n2C)c(O)c1	SMARCA2 act 8.1 | SMARCA2 conf 9.3 | GAL4-VP16 Luc 7.3
COc1ccc(N(CCCN2C(=O)c3cccc4cccc(c34)C2=O)C(=O)c2ccncc2)cc1	SMARCA2 act 8.0 (no result: esBAF inh) | SMARCA2 conf inactive | GAL4-VP16 Luc inactive
COc1ccc(S(=O)(=O)N(CC(=O)O)c2ccccn2)cc1	none (no result: esBAF inh)
Cc1ccc(/C=C2\SC(=S)N(CCCC(=O)NNC(=O)c3ccccc3O)C2=O)cc1	none
O=C(COC(=O)c1cc(Br)c(Br)s1)NCCC1=CCCCC1	SMARCA2 act 9.3 | SMARCA2 conf inactive | GAL4-VP16 Luc inactive
O=C(CN1CCOCC1)N[C@@H]1CC[C@H](CCNC(=O)C2CCCCC2)O[C@@H]1CO	none (no result: SKN-1 inh, NadD inh, GRIN3A LBD mod, Vif inh, SMARCA2 act)
O=C1C(Sc2ccccc2)=C[C@@]2(O)CC[C@@H](O)[C@]1(Sc1ccccc1)[C@H]2O	SMARCA2 act 12 (no result: GRIN3A LBD mod, esBAF inh, Vif inh) | SMARCA2 conf 10 | GAL4-VP16 Luc inactive
COc1ccc(-c2nn3c(C4CCCCC4)nnc3s2)cc1OC	SMARCA2 act 12.3 | SMARCA2 conf inactive | GAL4-VP16 Luc inactive
CCC(=O)Nc1cccc(C2=NOC3(C2)C[C@@H](C(N)=O)N(C(=O)c2ccccc2C(=O)c2ccccc2)C3)c1 (some centres undefined)	none
COc1cccc(CNS(=O)(=O)c2c(C)[nH]c(C)c2C(=O)N2CCCCC2)c1	SMARCA2 act 13.4 | SMARCA2 conf inactive | GAL4-VP16 Luc inactive
CCCCOC(=O)Nc1nnc(C(C)C)s1	SMARCA2 act 8.0 (no result: esBAF inh) | SMARCA2 conf 8.6 | GAL4-VP16 Luc 10.0
O=C1C2C3C=CC(C4CC34)C2C(=O)N1/N=C/c1ccc([N+](=O)[O-])o1 (centres undefined)	SMARCA2 act 9.3 (no result: esBAF inh) | SMARCA2 conf 10 | GAL4-VP16 Luc inactive
CC(C)CC#Cc1ccc2c(c1)O[C@@H](CN(C)C)[C@@H](C)CN([C@H](C)CO)S2(=O)=O	none (no result: SKN-1 inh, NadD inh, GRIN3A LBD mod, Vif inh, SMARCA2 act)
COc1cccc(C=NNc2ccc([N+](=O)[O-])cn2)c1OC	SMARCA2 act 8.3 (no result: esBAF inh) | SMARCA2 conf inactive | GAL4-VP16 Luc inactive
O=C(COn1nnc2ccccc21)NCC1CCCCC1	esBAF inh 53.2, SMARCA2 act 8.8 | SMARCA2 conf inactive | GAL4-VP16 Luc inactive
Cc1ccnc(NC(=O)c2cccc3ccccc23)c1	SMARCA2 act 11 (no result: esBAF inh, Vif inh) | SMARCA2 conf inactive | GAL4-VP16 Luc inactive
Cc1nonc1C(=O)N/N=C/c1ccc(O)c(O)c1	SMARCA2 act 9.0 (no result: esBAF inh) | SMARCA2 conf inactive | GAL4-VP16 Luc inactive
CC1=Nc2cc([N+](=O)[O-])ccc2NC(C)(C)C1	SMARCA2 act 11 | SMARCA2 conf inactive | GAL4-VP16 Luc inactive
COc1ccccc1-c1ccc([C@H]2[C@@H](C#N)N(C(=O)C3CCOCC3)[C@H]2CO)cc1	none (no result: SKN-1 inh, NadD inh, GRIN3A LBD mod, Vif inh, SMARCA2 act)
c1ccc(Nc2nc(N3CCOCC3)nc(N3CCOCC3)n2)cc1	none (no result: esBAF inh)
